The source of these data is the supplement of paper PMC7866885, “A novel bicyclic 2,4-diaminopyrimidine inhibitor of Streptococcus suis dihydrofolate reductase” (PeerJ, 2021).

± gives the standard deviation.

The subject of this assay is Streptococcus suis HE06. The experiment in a line: percent growth relative to DMSO control; higher = less growth inhibition. Particulars: 10 µM; incubation time 18 h. As to the method:
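CLSI broth microdilution: 5x10^4 CFU of Streptococcus suis (strain P1/7 or HE06) incubated with 10 µM Pathogen Box compound in cation-adjusted Mueller Hinton broth, 37 °C, 5% CO2, 18 h. Growth read as OD600 and expressed as percent of the DMSO-treated control (100%); mean ± SD of three independent experiments.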
Consider `Nc1ncnc2c1ncn2[C@@H]1O[C@H](COS(=O)(=O)NC(=O)c2ccccc2O)[C@@H](O)[C@H]1O`, for which the percent growth stood at 97.4 ± 8.2%. With `NS(=O)(=O)c1cncc(-c2ccc3nccc(-c4cn[nH]c4)c3n2)c1`, the percent growth is 102 ± 33%.

`Cc1nc2ccccn2c1C(=O)NCc1ccc(Cl)cc1`: the percent growth turned out to be 78.1 ± 14%. The same measure for `CN1CCN(S(=O)(=O)c2ccc(-c3ccc4c(Nc5ncc(Cl)cn5)ccnc4c3)cc2)CC1`: 92.2 ± 8.5%.

For `CCS(=O)(=O)N(Cc1ccco1)Cc1cc2ccc(C)cc2nc1O`, the percent growth turned out to be 90.6 ± 1.9%. As to `O=C(COc1cccc(F)c1)Nc1nc(-c2ccccn2)cs1`, the percent growth is -0.0745 ± 0.086%. On to `CS(=O)(=O)Cc1nc2ccccc2oc1=O`, for which the percent growth came out at 67.6 ± 7.5%. In the case of `N#Cc1ccc(-c2cnc(N)c(-c3ccc(C(N)=O)cc3)n2)cc1`, the percent growth was 114 ± 46%. The value for `CN(C(=O)c1cc2c(-c3cncnc3)cccc2[nH]1)c1ccccc1` was 102 ± 29%; that for `CCc1cc(=O)n(C)c(SC(C)C(=O)Nc2ccc(F)cc2)n1` (stereo not drawn) was 110 ± 23%; that for `CNc1cc(C)nc(C2CN(C(=O)c3n[nH]c4ccccc34)CCO2)c1` (stereo not drawn) was 89.6 ± 5.4%. Regarding `O=C([C@@H](c1ccc(Cl)cc1)c1cccnc1)N1CCN(c2ccc(C(F)(F)F)cc2)CC1`, the percent growth was 89 ± 10%. The same measure for `COc1cc(-c2cc(-c3ccc(S(C)(=O)=O)cc3)cnc2N)ccc1O`: 106 ± 34%; for `CCN(CC)CCCN1CCN(C(=O)c2cccc(-c3noc(C(F)(F)F)n3)c2)CC1`: 90.3 ± 14%; for `CC(C)(C)n1nc(-c2ccccc2)c2c(N)ncnc21`: 79.7 ± 12%. The same measure for `O=C(CN1CCOCC1)Nc1ccc2ncnc(Nc3ccc(OCc4cccc(F)c4)c(Cl)c3)c2c1`: 53.5 ± 39%; for `Cc1cc(C)cc(COc2ccc3c(C)c(CCC(=O)O)c(=O)oc3c2C)c1`: 39.9 ± 40%. The value for `C[C@H]1c2cccc(O)c2C(=O)C2=C(O)[C@]3(O)C(=O)C(C(N)=O)=C(O)[C@@H](N(C)C)[C@@H]3[C@@H](O)[C@@H]21` was 10.4 ± 18%; that for `CC1CS(=O)(=O)CCN1/N=C/c1ccc([N+](=O)[O-])o1` (stereo not drawn) was 85.9 ± 6.6%; that for `Cc1cc(C)n2nc(C(=O)Nc3cc(C(F)(F)F)ccc3N3CCOCC3)nc2n1` was 240 ± 280%.

In the case of `Brc1c(-c2ccc3c(c2)OCO3)nc2ncccn12`, the percent growth was found to be 95.7 ± 6.9%. The value for `CCC(Sc1nc2ccccc2o1)C(=O)Nc1nccs1` (stereo not drawn) was 0%. The value for `O=C(NC1CC1)c1ccc(N2CCOc3ccc(Cl)cc32)s1` was 73.8 ± 20%; that for `COc1cc(NC(C)CCCN)c2ncccc2c1` (stereo not drawn) was 90.6 ± 4%; that for `CN1CCCN(C(c2ccccc2)c2ccc(Cl)cc2)CC1` (stereo not drawn) was 91.9 ± 4.1%. The value for `CC(C(=O)Nc1ccc2oc(-c3ccncc3)nc2c1)c1ccccc1` (stereo not drawn) was 81.1 ± 11%; that for `COc1ccc(OC)c(NCc2ccc3nc(N)nc(N)c3c2Cl)c1` was 4.05 ± 6.3%; that for `Cc1cc(Cl)c(S(=O)(=O)N2CCCC2)cc1OCC(=O)NC1CCCCC1` was 87.7 ± 22%.

With `CC1CCCCN1C(=O)NCCc1coc(-c2ccc(F)cc2)n1` (stereo not drawn), the percent growth was found to be 79.5 ± 6.9%. Turning to `COc1ccc(Nc2ccccc2NC(=O)c2ccc(O)nc2)cc1`, the percent growth is 86.7 ± 11%. The same measure for `Cc1cc(NCCc2ccccc2)nc(NC(=N)Nc2ccc(Cl)cc2)n1`: 148 ± 68%; for `NC(=O)c1cc(Br)ccc1OCCOc1ccccc1`: 85.2 ± 9.9%; for `CNc1snc(C)c1C(=O)NCCOc1ccc(OC)cc1`: 102 ± 22%.

As for `CCc1ccccc1-n1c(C)cn2c3c(=O)n(C(C(=O)OC)C(C)C)c(=O)n(C)c3nc12` (stereo not drawn), the percent growth came out at 109 ± 4.8%. The same measure for `CN1CCN(c2nccc3[nH]c(-c4cccc(F)c4)cc23)CC1`: 97.4 ± 6.1%; for `c1coc(CNc2nc(N3CCCCC3)nc3ccccc23)c1`: 78 ± 7.8%. For the molecule `CC(C)(C)c1cnc(NC(=O)c2ccccc2O)s1`, the percent growth is 19.7 ± 28%. Regarding `COc1cccc(-n2nnnc2S(C)(=O)=O)c1`, the percent growth stood at 88.1 ± 9.8%.
